Data published in PubChem BioAssay (NCI).
The panel holds about 83,000 compounds, 20% with a hit somewhere; the sample as a whole holds those more often.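 Compound tested at a single concentration for 48 hours in 96-well plates; a percent growth value below 10 was scored as active.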 Active and inactive are the calls of the source.

System: HL-60(TB) leukemia
Assay: NCI-60 one-dose screen, 48 h (100 = growth as untreated, 0 = no growth, -100 = all killed)
Details: 10 µM unless noted

SMILES	growth
Fc1ccc(-c2cc3nc(C(Cl)Cl)nc(-c4ccco4)n3n2)cc1	-42.7% (active)
Cc1cc(C(=O)Nc2ccc(SC#N)cc2)c(C)o1	47.7% (inactive)
O=C(O)c1ccc(-n2cc(CNc3ccc(Cl)cc3)c(-c3ccc(F)cc3)n2)cc1	111% (inactive)
COc1ccc(/C=N/NC(=O)c2c(N)nn(C)c2Nc2ccccc2)cc1	15.5% (inactive)
CC(=O)NC(C)(C)C(=O)N1CCC[C@H]1C(=O)NC(C)(C)C(=O)N[C@@H](C)C(=O)NC(C)(C)C(=O)NC(C)(C)C(=O)N[C@@H](CCC(N)=O)C(=O)NC(C)(C)C(=O)N[C@H](C(=O)NC(C)(C)C(=O)NCC(=O)N[C@@H](CC(C)C)C(=O)NC(C)(C)C(=O)N1CCC[C@H]1C(=O)N[C@H](C(=O)NC(C)(C)C(=O)NC(C)(C)C(=O)N[C@@H](CCC(N)=O)C(=O)N[C@@H](CCC(N)=O)C(=O)N[C@H](CO)Cc1ccccc1)C(C)C)C(C)C	7.73% [4.25 µM] (active)
COc1cc(/C=C/C(=O)c2ccc(NC(=O)CSc3nnc(-c4ccc(-c5nc6ccc(Cl)cc6[nH]5)cc4)o3)cc2)cc(OC)c1OC	73.6% (inactive)
Cc1ccc(-n2cc(/C=N/NC(=O)c3nc(N)n[nH]3)c(-c3ccc(S(C)(=O)=O)cc3)n2)cc1	95.1% (inactive)
O=C(Nc1cccc(Cl)c1)Nc1nc2cc([N+](=O)[O-])ccc2o1	52.7% (inactive)
COc1ccc(-c2nnc(SCc3ccc(O)c4ncccc34)n2-c2ccccc2)cc1	10.9% (inactive)
Cc1[nH]c(C(=O)Nc2ccccc2OCc2cccc(C(=O)NCCN)c2)cc1Cl	89.6% (inactive)
COc1ccc2c(c1)c(CC(=O)[Se]CC#N)c(C)n2C(=O)c1ccc(Cl)cc1	-14% (active)
CCN1C(=O)N(CC)C2SC(N/N=C/c3ccc(F)cc3)=NC21 (stereo not given)	2.85% (active)
C=C(C)[C@@H]1CC[C@]2(COP(=O)(OCC)OCC)CC[C@]3(C)[C@H](CC[C@@H]4[C@@]5(C)CC[C@H](OP(=O)(OCC)OCC)C(C)(C)[C@@H]5CC[C@]43C)[C@@H]12	16.2% (inactive)
Cc1ccc(C(=O)Nc2ccc(CNCCN3CCNCC3)c(C(F)(F)F)c2)cc1C#Cc1cnc2cccnn12	-54.7% (active)
COc1cc(Cn2cc3c(c2)-c2onc(CN4CCOCC4)c2CC3)cc(OC)c1OC	99.9% (inactive)
Cc1[nH]c(C(=O)Nc2ccc(C(=O)NCC3CCNCC3)cc2OC(C)C)c(Cl)c1Cl	73.1% (inactive)
C#CCOc1ccc(/C=N/Nc2nc(-c3cc4cc(Br)cc(Br)c4oc3=O)cs2)cc1	85.9% (inactive)
O=S(=O)(NCCCNc1nccc(-c2[nH]c(-c3ccccc3)nc2-c2ccc(F)c(O)c2)n1)c1ccccc1	90.6% (inactive)
O=C1C(c2ccccc2)=C(N2CCc3ccccc32)OC1(Cl)Cl	-14.6% (active)
CCO/C=N/C1=C(C#N)C(c2ccc(Cl)cc2)c2sc3c(C)cccc3c2O1 (stereo not given)	-12.7% (active)

SMILES	growth
Cc1ccc(-c2nc(C(Cl)Cl)nc3cc(-c4ccccc4)nn23)cc1	-12% (active)
NS(=O)(=O)c1ccc(Nc2nc(N/N=C/c3ccc4c(c3)OCO4)nc(Nc3ccccc3)n2)cc1	31.1% (inactive)
NC(=O)c1cccc(-n2ccc3cc(NC(=O)Nc4ccc(N5CCOCC5)c(C(F)(F)F)c4)ccc32)n1	-52.2% (active)
CCOC(=O)c1c(Nc2ccccc2)nn2c(-c3ccccc3)ccnc12	80.7% (inactive)
CC(=O)c1cc(C(=O)c2ccc(Br)cc2)n2cc(C)cc(C)c12	83.3% (inactive)
NC(N)=Nc1ccc(Oc2ccc(Nc3ccc(Cl)c(C(F)(F)F)c3)cc2)cc1	-33.8% (active)
CC(=O)Nc1cccc(Nc2nc(N[C@H](C)c3ccccc3)c3ccccc3n2)c1	13.6% (inactive)
CCO/C=N/C1=C(C#N)C(c2ccc(Cl)cc2)c2sc3c(CC)cccc3c2O1 (stereo not given)	-0.966% (active)
CNC(=O)c1cc(-n2ccc3cc(NC(=O)Nc4ccc(N5CCN(C)CC5)c(C(F)(F)F)c4)ccc32)ccn1	65.8% (inactive)
CCOC(=O)c1c(NCC(=O)Nc2cccc([N+](=O)[O-])c2)sc(C(C)=O)c1C	-18.4% (active)
O=S(=O)(Oc1ccc(-c2nnc(Nc3ccccc3)s2)cc1)C(F)(F)C(F)(F)C(F)(F)C(F)(F)C(F)(F)C(F)(F)F	70.6% (inactive)
Cc1ccc(N2CCN(C3=C(Cl)C(=O)c4ncccc4C3=O)CC2)cc1	3.39% (active)
Cc1ccc2c(n1)C(=O)C(Cl)=C(Nc1ccc(C)c(C)c1)C2=O	58.4% (inactive)
CNC(=O)c1cc(Oc2ccc3c(c2)sc2nc(-c4ccc(N(C)C)cc4)cn23)ccn1	5.28% (active)
COc1ccc2c(c1)C=CC1(O2)Oc2ccc(OC)cc2C=C1C (stereo not given)	-3.1% (active)
CC(=NNc1ncnc2ccccc12)c1ccc(S(C)(=O)=O)cc1	98.9% (inactive)
CCCCCc1ccc(S(=O)(=O)Nc2cc(-c3csc(N)n3)ccc2OC)cc1	60.8% (inactive)
CCN(CC)c1ccc(NC2=C(Cl)C(=O)c3nc(C)ccc3C2=O)cc1	-34.6% (active)
O=C(CCCCCCNC(=O)C(O)(O)C(F)(F)F)Nc1ccc(Br)cc1	10.4% (inactive)
O=C1c2c(c3c4cc(Br)ccc4[nH]c3c3ccc4ccccc4c23)C(=O)N1CCN1CCNCC1	62.3% (inactive)
